Test results as given in PubChem BioAssay (NCI).
Compounds without any hit were thinned out: in the full panel of roughly 79,000, 15% have a hit. Active and inactive are the calls of the source. No stated cut-off is given here; in the data, active means growth inhibition above about 70%; inactive means the rest.

What was measured:
[1] = NCI Yeast Anticancer Drug Screen. Data for the rad50 strain (AID 155);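 further: 0% = growth of vehicle-only cultures of the same strain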; details: S. cerevisiae rad50 strain growth inhibition; at 50.0 µM; stronger effect = higher value
In short: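 A DNA repair-deficient yeast mutant serves as the test organism; compound-induced growth inhibition is calculated against vehicle-treated cells.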

[2] = NCI Yeast Anticancer Drug Screen. Data for the mec2-1 strain (AID 157); details: S. cerevisiae mec2-1 strain, at 50.0 µM, stronger effect = higher value
In short: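 Strain: mec2-1 (DNA repair/cell cycle alteration). Compound exposure, then growth measured; inhibition expressed relative to vehicle.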

[3] = NCI Yeast Anticancer Drug Screen. Data for the sgs1 mgt1 strain (AID 161);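 further: 0% = growth of cultures given vehicle only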; details: S. cerevisiae sgs1 mgt1 strain, at 50.0 µM, stronger effect = higher value
In short: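 Inhibition of yeast growth, normalised to vehicle-treated controls, is reported for a strain bearing genetic alterations in DNA damage repair.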

[4] = NCI Yeast Anticancer Drug Screen. Data for the cln2 rad14 strain (AID 165);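 further: 0% = growth equal to vehicle treated cultures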; details: S. cerevisiae cln2 rad14 strain, at 50.0 µM, stronger effect = higher value
In short: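 Compounds are applied to the cln2 rad14 yeast strain, and growth is then compared with that of vehicle-treated cultures to give inhibition.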

[5] = NCI Yeast Anticancer Drug Screen. Data for the bub3 strain (AID 167); details: S. cerevisiae bub3 mutant strain, at 50.0 µM, stronger effect = higher value
In short: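 Inhibition values come from growth of compound-treated mutant yeast normalised to vehicle-treated controls.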

[6] = NCI Yeast Anticancer Drug Screen. Data for the mlh1 rad18 strain (AID 175); details: S. cerevisiae mlh1 rad18 strain growth inhibition; at 50.0 µM; stronger effect = higher value
In short: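 Read-out is yeast growth inhibition, calculated against vehicle-only controls. The compound was applied to a strain engineered with DNA damage repair alterations.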

Measured: growth inhibition

NC(CSCCC(=O)O)C(=O)O (stereo not given)
inactive: [1] -16.9% | [2] -10.3% | [3] -7.45% | [4] -39.6% | [5] -3.05% | [6] -12.4%

O=C(/C=C/c1ccccc1)NC(=S)Nc1cc(Cl)ccc1O
inactive: [1] 2.55% | [2] 7.8% | [3] 6.25% | [4] 5.5% | [5] 12.7% | [6] 6.85%

O=C1c2ccccc2C(=O)c2c1ccc1c2N=C(c2ccc(Br)cc2)CC(c2cccc3ccccc23)N1 (stereo not given)
inactive: [1] -22.1% | [2] 11.6% | [3] 17.9% | [4] 10.2% | [5] 9.95% | [6] -11.6%

C=CC[Si](CC=C)(CC=C)OCC
inactive: [1] 22.5% | [2] -17.6% | [3] 4.05% | [4] 7% | [5] -6% | [6] 17.4%

CCCCCCCCCCCCCCCc1c(NC(C)(CC)[P+](=O)O)c(=O)n(C)n1C (stereo not given)
inactive: [1] -41.5% | [2] -32.5% | [3] -7.45% | [4] -29.9% | [5] -12.2% | [6] -18.8%

O=C(CC(=O)n1nc(-c2ccccc2)c(N=Nc2ccc([N+](=O)[O-])cc2)c1-c1ccccc1)Nc1ccc(Cl)cc1
inactive: [1] 35.6% | [2] 3.1% | [3] 52% | [4] 17.4% | [5] 53% | [6] 23.9%

N#CCN1CCOCCOCCN(CC#N)CCOCCOCC1
inactive: [1] 3.1% | [2] -0.75% | [3] 5.75% | [4] 19.7% | [5] 7.4% | [6] 42.1%

O=C1N=C(c2c[nH]c3ccccc23)C(=O)N1
inactive: [1] -1.8% | [2] 6.9% | [3] 15.9% | [4] 12.6% | [5] -1.45% | [6] 8.8%

CC(C)(C)c1ccc(C(=O)O)c(O)c1.CC(C)(C)c1ccc(C(=O)O)c(O)c1.[Cu]
inactive: [1] 24.6% | [2] 15.1% | [3] 43.4% | [4] 47.6% | [5] 2.75% | [6] 37.1%

CC(C)(C)OC(=O)[N+](=N)C(=O)C1CCC(=O)N1C(=O)OCc1ccccc1 (stereo not given)
inactive: [1] -27.7% | [2] -33.6% | [3] -23.4% | [4] -11.4% | [5] -1.9% | [6] -20%

CCOc1ccc(N=Nc2c(C)nc(N)nc2-c2ccccc2)cc1
inactive: [1] 20.1% | [2] -14.7% | [3] 4.1% | [4] -4.75% | [5] 35.4% | [6] 24.4%

NCCCCC(C(=O)NCC(=O)O)N(C(=O)OCc1ccccc1)C(=O)OCc1ccccc1 (stereo not given)
inactive: [1] -2% | [2] -4.6% | [3] -0.55% | [4] -33.1% | [5] -2.2% | [6] -2.05%

Cc1nc2c(cc1C(=O)N/N=C/c1ccc([N+](=O)[O-])cc1)c(=O)n(C)c(=O)n2C
inactive: [1] -33.4% | [2] -21.8% | [3] -11.9% | [4] -5.75% | [5] -50.9% | [6] 18.1%

Cc1cc(C)c(CC(=O)NCC(=O)NN)c(C)c1
inactive: [1] -7.25% | [2] -24.9% | [3] -17.1% | [4] -13.3% | [5] -12% | [6] -28.8%

Cc1nc(C)c(N2CCN(C#N)CC2)c(=O)[nH]1
inactive: [1] -52.6% | [2] -23.6% | [3] -29.1% | [4] 0.35% | [5] -11.7% | [6] -40.2%

COC1(OC)CCCc2c1no[n+]2[O-]
inactive: [1] -43.4% | [2] -11.3% | [3] -50.2% | [4] -16.7% | [5] 16.5% | [6] -21.2%

CCC1=C/C(=N/O)C(C)=CC1(C)C(Cl)(Cl)Cl (stereo not given)
inactive: [1] 25.7% | [2] 7.65% | [3] 10% | [4] 17.2% | [5] 17.9% | [6] 48.5%

Cc1cc2nc(N3CCOCC3)n(C3OC(CO)C(O)C3O)c2cc1C (stereo not given)
inactive: [1] -6.6% | [2] 5.75% | [3] 23.2% | [4] 1.55% | [5] -8.95% | [6] 3.95%

Oc1ccccc1CN=Cc1ccccc1
inactive: [1] 7.45% | [2] 4.1% | [3] -4.25% | [4] -0.5% | [5] -27.2% | [6] 4.85%

CC1(C)COC(CCl)OC1
inactive: [1] 27.1% | [2] 17.9% | [3] 11.3% | [4] -16.5% | [5] 1.95% | [6] 30.9%

Nc1cc(Cl)cc(S(=O)(=O)O)c1O
inactive: [1] 1.9% | [2] -0.05% | [3] -2.95% | [4] -65.9% | [5] 9.05% | [6] -13.9%

C=C(C)C1CCC2(CO)C(O)CC3(C)C(CCC4C5(C)CCC(O)C(C)(C)C5CCC43C)C12 (stereo not given)
inactive: [1] 14.5% | [2] 7.45% | [3] -8.75% | [4] 2.95% | [5] 15.6% | [6] -6.6%

COc1c(-c2cccs2)oc2c(CC(=O)O)cccc2c1=O
inactive: [1] 10.9% | [2] -10.8% | [3] 28.1% | [4] 5.9% | [5] 17.7% | [6] -26%

O=C(Sc1c(-c2ccccc2)c(=O)n(-c2ccccc2)c(=S)n1-c1ccccc1)c1ccc(Cl)cc1
inactive: [1] 2.75% | [2] 3.9% | [3] 16.1% | [4] -4.35% | [5] 5.4% | [6] 12.8%

O=S(c1ccccc1)[C@H]1CC2C3CC4C2C4C31 (stereo not given in full)
inactive: [1] 2.3% | [2] 4.7% | [3] -1.7% | [4] 4.45% | [5] 19.9% | [6] 17.9%

Cc1ccc(C)n1-n1c(-c2ccccc2)n[nH]c1=O
inactive: [1] -19.8% | [2] -20.9% | [3] -2.7% | [4] -3.4% | [5] -27.7% | [6] -12.3%

CC(=O)OCC(OC(C)=O)C(OC(C)=O)C(OC(C)=O)C1OC(=O)C(OC(C)=O)C1OC(C)=O (stereo not given)
inactive: [1] 0.5% | [2] -12% | [3] 3.8% | [4] 2.25% | [5] -0.75% | [6] 9.9%

COc1ccc2cc(C(C)C(=O)N3C(=O)OCC3(C)C)ccc2c1 (stereo not given)
inactive: [1] 19.4% | [2] -11.3% | [3] 30.4% | [4] -13.7% | [5] -8.75% | [6] 9.95%

OCCCCCCOc1ccc(-c2cc(-c3ccccn3)nc(-c3ccccn3)c2)cc1
active: [5] 70.5%
inactive: [1] 52% | [2] 67.5% | [3] 68.9% | [4] 64.9% | [6] 65.5%

NC(N)=N/N=C(\c1ccc(Cl)cc1)C1CC1
inactive: [1] 2.7% | [2] -5.05% | [3] -11.9% | [4] -13.2% | [5] -65.3% | [6] 10%

CN(C)C1C(=O)c2ccccc2C1=O
inactive: [1] -34.6% | [2] -27.6% | [3] -29.5% | [4] -5.1% | [5] 0.05% | [6] -14.8%

C[N+](C)(C)CC(=O)NC(=O)N/N=C\C(CC#N)CN(Cc1ccccc1)Cc1ccccc1 (stereo not given)
inactive: [1] 23.5% | [2] 13.7% | [3] 19.1% | [4] 10.6% | [5] 2.35% | [6] 12.2%

CC1(C)OC2CC(=O)OCC23C1CC(=O)C1(C)C3CCC2(C)C(c3ccoc3)OC(=O)C3OC321 (stereo not given)
inactive: [1] -7.65% | [2] 1.4% | [3] -0.55% | [4] 10.1% | [5] 8.7% | [6] 18.5%

O=c1ccn(C2OC(CO)C(O)C2Cl)c(=O)[nH]1 (stereo not given)
inactive: [1] -6.7% | [2] -42.1% | [3] -11.4% | [4] 10.2% | [5] 4.9% | [6] -14.4%

CCOC(=O)Cc1nc2ccccc2[nH]c1=O
inactive: [1] 25% | [2] -11.7% | [3] 1.25% | [4] 0.35% | [5] -6.35% | [6] -17.2%

CCN(CC)C(=O)c1cccc(C(=O)N(CC)CC)n1
inactive: [1] 11.1% | [2] 3.6% | [3] 10.2% | [4] 39.4% | [5] 21.4% | [6] 24.7%

O=C(O)CCC(=O)Nc1ccc(S(=O)(=O)Nc2nccs2)cc1
inactive: [1] -18% | [2] -36.2% | [3] -16.5% | [4] -17.9% | [5] -18.3% | [6] -14.6%

CN1C(=O)N(C)C2=NC(=O)N(C)C2(C(Cl)(Cl)Cl)C1=O (stereo not given)
inactive: [1] 45.3% | [2] 32.2% | [3] 47.4% | [4] 24.6% | [5] 21.6% | [6] 58%

COc1cc(C2C(C(=O)O)=C(CO)Oc3cc4c(cc32)OCO4)cc(OC)c1OC (stereo not given)
inactive: [1] -5.4% | [2] 7.35% | [3] -4.95% | [4] 1.1% | [5] -4.6% | [6] 4.25%

CC(C(=O)O)N(CCC#N)CCC#N (stereo not given)
inactive: [1] 17.8% | [2] -6.05% | [3] -0.5% | [4] 0.1% | [5] 2.35% | [6] 3.4%
